Screening results from PubChem BioAssay.
G9a inh = inhibitors of human histone lysine methyltransferase G9a | 350,000 compounds, 8.8% hits | Potency, µM (titrated, usually from 102 µM), usual class: inhibitors | G9a H3K9 monomethylation, AlphaScreen, 2 h; note: nearly all actives have a fitted effect of over 75% in size
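Readings reflect AlphaScreen signal from monomethyl-H3K9 antibody detection. HMT at 20 nM; substrate b-H3K9 500 nM; cofactor SAM 20 uM; 2 h RT reaction; compounds tested as titrations in qHTS with 15 min preincubation.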
Sfp PPTase inh = Sfp phosphopantetheinyl transferase inhibition; Biochemical Sfp PPTase activity, qHTS; Potency, µM, most hits filed as inhibitors; 310,000 compounds, 3.5% hits;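 note: the enzyme is Sfp with the accession as filed and its product quenches rhodamine fluorescence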
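Sfp 15 nM + cpd, 15 min RT; start w/ rhodamine-CoA 5 uM, BHQ-2-YbbR 12.5 uM (final); 50 mM Hepes pH 7.6, 10 mM MgCl2, 0.01% NP-40, 0.01% BSA; read 525/598 nm at 0 and 30 min.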
HP1b chromo inh = blocks HP1-beta chromodomain binding to methylated histone tails; AlphaScreen HP1-beta / biotin-H3K9me3 peptide binding; Potency, µM (highest dose often 114 µM), usual class: inhibitors; 390,000 compounds, 0.56% hits; AID 540317; note: nearly all actives have a fitted effect of over 70% in size
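AlphaScreen: HP1-beta (50 nM) preformed 30 min with biotin-H3(1-18)K9me3 peptide (50 nM) in PBS pH 7.4, 0.01% Tween-20. Compound added for 30 min at RT, then streptavidin donor/nickel chelate acceptor beads (10 ug/mL) for 30 min.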
BAZ2B inh = BAZ2B (human) inhibition; Q9UIF8; AlphaScreen BAZ2B-H3K14Ac peptide displacement; Potency, µM (highest dose often 114 µM), hits mostly inhibitors; 360,000 compounds, 4.4% hits; AID 504333; note: nearly all actives have a fitted effect of over 60% in size
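AlphaScreen displacement of biotin-H3(5-23)K14Ac peptide (50 nM final) from BAZ2B (50 nM final) in PBS pH 7.4, 0.01% Tween-20; complex preformed 30 min RT, then compounds (top 110 uM) 30 min RT, beads 20 min dark.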
JMJD2A Tudor = JMJD2A Tudor domain (human) inhibition. O75164. AlphaScreen JMJD2A-Tudor / H3K4me3 peptide binding. Potency, µM (series often up to 114 µM), actives largely listed as inhibitors. 390,000 compounds, 4.4% hits. AID 504339; note: nearly all actives have a fitted effect of over 50% in size
Target sequence (O75164 whole entry, looked up, the tested form may be a part): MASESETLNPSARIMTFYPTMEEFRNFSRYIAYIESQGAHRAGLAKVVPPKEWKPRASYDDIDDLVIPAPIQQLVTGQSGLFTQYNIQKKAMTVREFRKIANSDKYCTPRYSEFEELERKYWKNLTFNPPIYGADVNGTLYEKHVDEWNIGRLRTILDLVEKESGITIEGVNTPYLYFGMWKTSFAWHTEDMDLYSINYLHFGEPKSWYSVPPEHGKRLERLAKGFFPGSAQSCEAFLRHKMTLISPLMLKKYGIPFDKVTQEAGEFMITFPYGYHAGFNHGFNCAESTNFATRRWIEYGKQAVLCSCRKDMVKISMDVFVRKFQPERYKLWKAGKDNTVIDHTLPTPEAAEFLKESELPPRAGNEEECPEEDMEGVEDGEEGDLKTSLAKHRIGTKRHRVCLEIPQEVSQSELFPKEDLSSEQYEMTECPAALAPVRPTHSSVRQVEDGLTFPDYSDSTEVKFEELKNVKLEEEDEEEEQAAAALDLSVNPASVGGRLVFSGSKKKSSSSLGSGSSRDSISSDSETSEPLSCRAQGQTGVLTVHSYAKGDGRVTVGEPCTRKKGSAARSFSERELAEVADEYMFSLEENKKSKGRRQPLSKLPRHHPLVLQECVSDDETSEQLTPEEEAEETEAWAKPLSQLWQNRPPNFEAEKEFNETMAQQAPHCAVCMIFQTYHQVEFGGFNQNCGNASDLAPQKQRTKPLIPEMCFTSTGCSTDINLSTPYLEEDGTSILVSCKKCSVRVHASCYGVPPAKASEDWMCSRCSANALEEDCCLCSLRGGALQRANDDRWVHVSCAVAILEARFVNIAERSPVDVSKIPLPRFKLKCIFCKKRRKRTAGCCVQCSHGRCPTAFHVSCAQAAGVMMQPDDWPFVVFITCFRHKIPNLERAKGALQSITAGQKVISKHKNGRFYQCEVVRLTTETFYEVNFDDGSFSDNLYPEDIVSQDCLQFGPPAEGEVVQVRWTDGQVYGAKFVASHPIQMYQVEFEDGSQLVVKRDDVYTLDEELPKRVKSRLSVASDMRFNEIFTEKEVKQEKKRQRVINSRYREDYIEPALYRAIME
L3MBTL1 block = blocks human L3MBTL1 | AlphaScreen L3MBTL1–H3K9me1 peptide binding | Q9Y468 | Potency, µM (top dose mostly 57.1 µM), actives largely listed as inhibitors | 230,000 compounds, 0.66% hits; note: nearly all actives have a fitted effect of over 60% in size
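L3MBTL1 (50 nM) pre-complexed 30 min with biotinylated H3(1-15)K9me1 peptide (75 nM), then compounds added for 30 min at room temperature; AlphaScreen streptavidin donor/nickel chelate acceptor beads (10 ug/mL final) read after 30 min dark incubation.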
Large screens that a line does not name were inactive; ! = not confirmed by another sample. Only some compounds are listed: those with a hit (about 12% of all), similar ones and a draw of the others. Calls come from the whole dose curve; as a rule, active = well fitted curve in the direction sought with a large enough effect; inconclusive = small, poorly fitted or top-dose-only effect, or another doubt; inactive = no such curve, though single readings can be large; an effect the other way counts as inactive or inconclusive.

COc1ccccc1N(C(=O)c1ccncc1)c1nc(-c2ccc([N+](=O)[O-])cc2)cs1	G9a inh 10µM, HP1b chromo inh inconclusive, BAZ2B inh inconclusive, JMJD2A Tudor inconclusive
Sc1oc(-c2ccccc2)cc1C=Nc1ccccc1	G9a inh 0.89µM, HP1b chromo inh inconclusive, BAZ2B inh 20µM, JMJD2A Tudor 20µM (no result: L3MBTL1 block)
C=CCn1c(=N)n(CC(O)COc2ccccc2OC)c2ccccc21 (stereo unspecified)	none
COc1ccc(CNC(=O)c2c(C)oc3c2C(=O)c2ccccc2C3=O)cc1	G9a inh 11µM, BAZ2B inh 7.9µM, JMJD2A Tudor inconclusive
CCOC(=O)c1cccc(NC(=O)c2cc3cc4ccc(C)cc4nc3s2)c1	G9a inh 12.6µM, JMJD2A Tudor inconclusive (no result: Sfp PPTase inh, L3MBTL1 block)
COc1ccc(/C(O)=C2\C(=O)C(=O)N(Cc3ccco3)C2c2cc(OC)ccc2OC)cc1 (stereo unspecified)	Sfp PPTase inh inconclusive, BAZ2B inh inconclusive, JMJD2A Tudor 89µM
CC(C)(Oc1ccc(Cl)cc1)C(=O)Nc1nc2ccc(S(C)(=O)=O)cc2s1	G9a inh 11µM (no result: Sfp PPTase inh, L3MBTL1 block)
Fc1ccc(Nc2nc3nonc3nc2Nc2cccc(C(F)(F)F)c2)cc1	BAZ2B inh inconclusive, JMJD2A Tudor inconclusive (no result: Sfp PPTase inh, L3MBTL1 block)
CCN(CC)C(=O)c1ccc2c(=O)n(CCOC)c(=S)[nH]c2c1	G9a inh 45µM, BAZ2B inh inconclusive, JMJD2A Tudor 18µM (no result: L3MBTL1 block)
CSCCOC(=O)COc1ccc(/C=N/NC(=O)c2nn(C)cc2Cl)cc1	G9a inh 39.8µM, L3MBTL1 block inconclusive
COC(=O)CCCC[C@H]1SC[C@H]2NC(=O)N[C@]21O	G9a inh 2.2µM, Sfp PPTase inh 40µM, BAZ2B inh 0.89µM, L3MBTL1 block 2.2µM (no result: HP1b chromo inh, JMJD2A Tudor)
O=C(c1ccco1)N1CCN(Cc2ccc(Br)cc2)CC1	none (no result: L3MBTL1 block)
C=CCOc1ccc(/C(O)=C2\C(=O)C(=O)N(CCCOC)C2c2ccncc2)cc1 (stereo unspecified)	G9a inh inconclusive, JMJD2A Tudor inconclusive
COC(=O)c1ccc(CNC(=O)COC(=O)c2cc(Cl)nc(Cl)c2)cc1	G9a inh 50µM
C=CCn1c(-c2ccc(OC)c(OC)c2)cs/c1=N\c1ccccn1	G9a inh 3.5µM, Sfp PPTase inh 18µM, HP1b chromo inh inconclusive, BAZ2B inh inconclusive
COc1ccc(CCNC(=O)CN2CCN(c3ccccc3Cl)CC2)cc1	none (no result: L3MBTL1 block)
CN1CCN(S(=O)(=O)c2cccc(C(=O)Nc3ccccc3N3CCCC3)c2)CC1	G9a inh inconclusive (no result: L3MBTL1 block)
CCOC(=O)N/N=C/C=C/c1ccccc1[N+](=O)[O-]	JMJD2A Tudor inconclusive
Cc1oc2ncn(C)c(=O)c2c1C(=O)NC(C)c1ccccc1 (stereo unspecified)	none (no result: Sfp PPTase inh, L3MBTL1 block)
CCOc1cc(C(=S)N2CCCCC2)ccc1OS(=O)(=O)c1ccc(Cl)cc1	L3MBTL1 block inconclusive
COc1cc(F)c(S(=O)(=O)N2CCCN(S(=O)(=O)c3cccc(NC(C)=O)c3)CC2)c(F)c1	none (no result: G9a inh, Sfp PPTase inh, HP1b chromo inh, BAZ2B inh, L3MBTL1 block)
O=C(Nc1cccc(C(F)(F)F)c1)c1cc2nc(-c3ccc4c(c3)OCO4)cc(C(F)(F)F)n2n1	none (no result: Sfp PPTase inh, L3MBTL1 block)
CCOC(=O)c1noc2nc(C)n(CC(=O)Nc3ccc(Br)cc3C)c(=O)c12	JMJD2A Tudor inconclusive (no result: Sfp PPTase inh, L3MBTL1 block)
Cc1ccc(OCCCCn2c(CCNC(=O)C(C)(C)C)nc3ccccc32)cc1	G9a inh inconclusive (no result: Sfp PPTase inh, L3MBTL1 block)
Cc1cc(C)n2c(Nc3ccc4c(c3)OCCO4)c(-c3ccc(C)o3)nc2n1	G9a inh 50µM, Sfp PPTase inh 32µM, BAZ2B inh inconclusive (no result: L3MBTL1 block)
CCCNC(=S)N(Cc1ccccc1)Cc1nc2ccccc2c(=O)[nH]1	G9a inh 7.1µM
Cc1c(-c2ccccc2)c(=O)oc2c(CN3CCOCC3)c(O)ccc12	none (no result: Sfp PPTase inh, L3MBTL1 block)
O=C1C=C(c2ccc3ncccc3c2)C[C@@H](c2ccc3c(c2)OCO3)C1	BAZ2B inh inconclusive, JMJD2A Tudor inconclusive (no result: Sfp PPTase inh)
O=C(NCc1nc2ccccc2[nH]1)C1=C[C@@H](C2CCCCC2)C[C@@H](OCCCCO)O1	none (no result: L3MBTL1 block)
Cc1ccc(Nc2nc(NCc3ccco3)nc3nccnc23)cc1Cl	none (no result: G9a inh, Sfp PPTase inh, BAZ2B inh, L3MBTL1 block)
CCOC(=O)Cc1csc(NC(=O)CCSc2ccccc2)n1	G9a inh 50µM
O=C(NNC(=O)c1nc2ccccc2[nH]1)OCc1ccccc1	none (no result: G9a inh, Sfp PPTase inh, BAZ2B inh)
COc1cccc(CN2CCN(Cc3ccccc3C(F)(F)F)CC2)c1	G9a inh 4.5µM, Sfp PPTase inh 56µM, HP1b chromo inh 20µM, BAZ2B inh 25µM, JMJD2A Tudor 28µM
CCn1c(-c2cc(Br)cc(OC)c2O)nc2cc(S(=O)(=O)N(C)C)ccc21	G9a inh 45µM
Cc1cccc(N2CCN(c3cc(C)nc4c(-c5ccc(Cl)cc5)c(C)nn34)CC2C)c1 (stereo unspecified)	none (no result: Sfp PPTase inh, L3MBTL1 block)
COc1ccc(C)cc1Nc1n[n+](-c2ccccc2)c(-c2c(OC)ccc3ccccc23)s1	BAZ2B inh inconclusive, JMJD2A Tudor inconclusive (no result: Sfp PPTase inh)
